TDP1 cell noCPT = qHTS for Inhibitors of human tyrosyl-DNA phosphodiesterase 1 (TDP1): qHTS in cells in absence of CPT | DT40 Tdp1-/- hTDP1 cells, no CPT, ATP luminescence, 48 h | Potency, µM (top dose mostly 46.2 µM), for inactives: at the top dose activity change, negative = growth inhibition, hits mostly inhibitors | 420,000 tested, 15% active | AID 686978, 2013; also: potency is read from the fitted curve at half-maximal effect; nearly all actives have a fitted effect of over 55% in size
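Camptothecin absent (DMSO only). Human TDP1-complemented DT40 knockout cells, 400 cells/well, 37 °C for minimum 48 hr; ATP measured via CellTiter-Glo, 30 min dark incubation, luminescence.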
ELG1 DNA repair = inhibitors of ELG1-dependent DNA repair in HEK293T cells; 330,000 tested, 2.3% active; AID 504467; HEK293T ELG1-luciferase reporter, luminescence, 16 h; DNA damage induced by 5-fluorouridine; Potency, µM (titrated, usually from 46.1 µM), inactives show at the highest dose activity change, negative = inhibition, actives largely listed as inhibitors; also: potency is read from the fitted curve at half-maximal effect; nearly all actives have a fitted effect of over 55% in size
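Quantitative HTS, concentration-response format. 2,000 cells/well co-treated with 5-fluorouridine and compound, 16 hr in 5% CO2 at 37 °C; ONE-Glo luminescence read after 30 min.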
TDP1 cell CPT = DT40-hTDP1 cell growth loss with CPT. 420,000 tested, 12% active. chicken DT40 Tdp1-/-;hTDP1 cells + 20 nM CPT, ATP luminescence, 48 h. Potency, µM (titrated, usually from 46.2 µM), for the others: top-dose activity change, negative = growth inhibition, actives largely listed as inhibitors. AID 686979; also: potency is read from the fitted curve at half-maximal effect; nearly all actives have a fitted effect of over 55% in size
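Cell growth measured by CellTiter-Glo luminescence after a minimum 48 h, 37 C compound exposure with 20 nM CPT in Tdp1-knockout DT40 cells stably expressing hTDP1, seeded 400/well; qHTS titration format.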
RORgamma inh = ROR gamma (mouse) transcription inhibition. Drosophila S2 Gal4-RORgamma UAS-luciferase reporter, 20 h. P51450. Potency, µM (top dose mostly 53.6 µM), for the others: at the highest dose activity change, negative = inhibition, usual class: inhibitors. AID 2551. 310,000 tested, 5.4% active; also: potency is read from the fitted curve at half-maximal effect; nearly all actives have a fitted effect of over 60% in size
Target sequence (P51450 whole entry, looked up, the tested form may be a part): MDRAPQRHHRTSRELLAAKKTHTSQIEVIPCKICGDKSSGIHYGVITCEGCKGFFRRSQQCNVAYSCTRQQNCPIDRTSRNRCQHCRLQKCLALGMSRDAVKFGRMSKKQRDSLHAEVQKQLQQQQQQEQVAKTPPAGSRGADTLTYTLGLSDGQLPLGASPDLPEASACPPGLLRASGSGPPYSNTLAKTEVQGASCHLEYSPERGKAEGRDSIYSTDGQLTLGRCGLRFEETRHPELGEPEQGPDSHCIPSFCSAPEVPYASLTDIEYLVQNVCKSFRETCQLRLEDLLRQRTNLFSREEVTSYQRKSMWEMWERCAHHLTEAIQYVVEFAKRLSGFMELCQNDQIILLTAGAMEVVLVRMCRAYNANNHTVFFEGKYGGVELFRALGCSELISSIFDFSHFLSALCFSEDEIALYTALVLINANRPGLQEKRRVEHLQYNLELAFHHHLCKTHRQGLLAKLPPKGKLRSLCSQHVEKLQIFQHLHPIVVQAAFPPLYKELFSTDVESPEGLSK
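Using a luciferase readout, inhibitors were identified by reduced reporter activity in Drosophila cells coexpressing a copper-inducible Gal4–ROR gamma fusion and UAS-driven Photinus luciferase, incubated 20 hr after 700 uM copper sulfate.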
VP16 counter = inhibits Gal4-VP16 luciferase reporter, ROR gamma counter-screen; Drosophila S2 Gal4-VP16 UAS-luciferase, luminescence, 20 h; Potency, µM (doses to about 53.6 µM), for the others: top-dose activity, negative = inhibition, hits mostly inhibitors; 310,000 tested, 3.5% active;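 also: Gal4-VP16 expression switched on by copper sulfate through the metallothionein promoter; potency is read from the fitted curve at half-maximal effect; nearly all actives have a fitted effect of over 50% in size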
IL1B secr inh = inhibitors of inflammasome signaling (IL-1 beta secretion). activity change, % at 57.5 µM. 360,000 tested, 4.7% active. THP-1 LPS/ATP IL-1B secretion, AlphaLISA, 16 h; active compounds read low; in the data active = activity change below about -50%; inconclusive = mostly about -30% to -49%
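Secreted IL-1B measured by AlphaLISA bead assay after 16 h compound exposure of THP-1 cells; compounds (final up to 57.5 uM) added 1 h before LPS (250 ng/mL) and ATP (1.25 mM) stimulation; lower signal means less secretion.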
Numbers without * were called inactive; ? = inconclusive; . = no result shown; ! = repeats disagree; [ ] = dose if it differs, or a comment. This is a sample that favours compounds with a hit; in the whole collection about 21% have one here. Unless noted, calls follow the shape of the dose curve; as a rule, active = well fitted curve in the direction sought with a large enough effect; inconclusive = small, poorly fitted or top-dose-only effect, or another doubt; inactive = no such curve, though single readings can be large; an effect the other way counts as inactive or inconclusive. % is scaled to controls: 0 for no effect and ±100 for the full control effect.

SMILES	TDP1 cell noCPT	ELG1 DNA repair	TDP1 cell CPT	RORgamma inh	VP16 counter	IL1B secr inh
CCOc1ccc(CNC(=O)c2ccc(Sc3ccc(C)cc3)c(NC(C)=O)c2)cc1	21µM*	?	?	2%	5%	-4
COc1ccccc1OC(C)C(=O)Nc1cccc(-c2nc3ccccc3o2)c1 (stereo not given)	21µM*	.	?	.	.	.
BrC(/C=C\c1ccccc1)=N/Nc1nc(N2CCOCC2)nc(N2CCOCC2)n1	10µM*	12µM*	7.3µM*	-29%	-10%	-6
Cc1cc2oc(=O)cc(-c3ccccc3)c2c(C)c1-c1ccoc1	.	.	.	-10%	-3%	.
CCN1c2ccccc2-c2nc3ccccc3n2C1c1ccccn1 (stereo not given)	16µM*	-16%	?	8.9µM*	-11%	-17
COc1ccc(C2CC(c3ccccc3)=NN2c2ccc(N)cc2)cc1 (stereo not given)	21µM*	-22%	?	-17%	0%	?
CCCCOC(=O)NS(=O)(=O)c1sc(CC(C)C)cc1-c1ccc(Cn2c(CC)nc3c(C)cc(C)nc32)cc1	.	13µM*	.	.	.	.
Cc1ccccc1NC(=S)N1CCN(c2ccccc2)CC1	2%	-2%	-16%	10µM*	20µM*	10
Cc1cccc(C)c1Nc1nnc(SCC(=O)NCc2ccco2)s1	-24%	0%	-29%	1%	-3%	21
C=CC[C@@H]1C=C[C@H](O/N=C\[C@@H](C)[C@H](OCc2ccccc2)C(C)C)[C@H](CO)O1	.	.	.	-14%[10 µM]	-1%[10 µM]	.
O=C(O)CSCC(=O)N1N=C2/C(=C/c3ccccc3)CCCC2C1c1ccccc1 (stereo not given)	-25%	2%	-17%	1%	-12%	2
COc1ccc(-c2[nH]c(-c3cc(OC)c4c(c3)OCO4)nc2-c2ccccc2)cc1	?	21µM*	?	?	2%	-17
Cc1ccccc1C(=O)c1cccn1CC(=O)NCc1ccccc1Cl	1%	?	?	6%	?	0
Cc1cccc(-n2c(C)cc(/C=N/NC(=O)c3ccc(CN4CCOCC4)cc3)c2C)c1	-7%	-14%	?	10µM*	-4%[0.365 µM]	4
O=C(NCc1cccnc1)c1ccc2c(c1)C(=O)N(Cc1ccccc1)C2=O	-11%	1%	-2%	9%	0%	-13
COc1ccc(CCNC(=O)CCCCn2c(=O)c3ccccc3n(CC(=O)Nc3ccc(C)cc3C)c2=O)cc1OC	-22%	.	-27%	.	.	.
COc1ccc(C2CC=C(C(C)=O)CN2S(=O)(=O)c2ccc(Cl)cc2)cc1 (stereo not given)	16µM*	.	16µM*	.	.	-22
Cc1cccc(C(=O)Nc2cccc(C(=O)NC3CCCC3)c2)c1	?	-5%	?	30%	-8%	?
O=S(=O)(Nc1cccc(-c2ccc(N3CCCCCC3)nn2)c1)c1ccc(C(F)(F)F)cc1	10%	?	-11%	27%	4%	23
COC(=O)[C@H]1[C@H]2CC3c4[nH]c5ccccc5c4CCN3C[C@@H]2CC[C@@H]1O (stereo not given in full)	4%	.	11%	5%	1%	.
CCN(Cc1ccccc1)S(=O)(=O)c1cc(Br)cc2c1N(C(=O)C1CC1)CC2	8.2µM*	.	10µM*	.	.	.
N=c1sccn1CC(=O)Nc1ccc(Cl)cc1[N+](=O)[O-]	?	-5%	-9%	16%	-4%	6
N#C/C(=C/c1ccc(-c2ccc([N+](=O)[O-])cc2)o1)C(=O)Nc1nc(-c2cccs2)cs1	?	.	?	.	.	16
CCc1nnc(NC(=O)c2ccccc2NC(=O)C2CCN(C(=O)c3ccco3)CC2)s1	11µM*	.	14µM*	.	.	.
CN(C)N=Nc1nc2c(c(=O)n(C)c(=O)n2C)n1CC1CO1 (stereo not given)	15µM*	?	3.7µM*	15%	-21%	13
SMILES	TDP1 cell noCPT	ELG1 DNA repair	TDP1 cell CPT	RORgamma inh	VP16 counter	IL1B secr inh
COc1ccc(CCC(=O)NCCS(=O)(=O)N2CCN(c3ccc(F)cc3)CC2)cc1	?	?	-4%	.	.	6
CC1=C(C(=O)N(C)C)CC(CC(=O)NC2CCCCC2)C(=O)N1CCCN1CCCC1=O (stereo not given)	-7%	.	13%	.	.	16
Cc1nc(C(F)(F)F)ccc1C(=O)N1CCC1(C)C(=O)NS(=O)(=O)c1c(C)noc1C (stereo not given)	7%	.	-3%	.	.	23
COc1ccc(NC(=O)c2cnc(Nc3ccc(C)c(Cl)c3)c3ccccc23)c(OC)c1	-34%	.	-17%	.	.	.
CCOC(=O)Cc1cc(C(=O)Nc2ccc(Br)cc2)sc1-c1ccc(C)cc1	21µM*	.	?	.	.	.
COc1cc(NC(=O)CN2CCN(Cc3ccc4c(c3)OCO4)CC2)cc(OC)c1	?	23µM*	-22%	-1%	-1%	1
CCN(CC)C(=O)C1=C(C)N(Cc2ccc(C(C)(C)C)cc2)C(=O)C(CC(=O)NCc2cccs2)C1 (stereo not given)	23µM*	.	23µM*	.	.	?
CCCc1nc(NCc2ccncc2)c2nnn(Cc3ccccc3F)c2n1	15µM*	?	?	?	2%	-11
O=C(C[C@H]1C/C=C\C[C@@H](Cc2ccc(F)cc2)C(=O)O[C@@H](c2ccccc2)CNC1=O)N[C@@H](CO)Cc1ccccc1	-17%	0%	-14%	.	.	-1
C=CCn1c(Cc2cccc3ccccc23)n[nH]c1=S	?	0%	21µM*	4µM*	11µM*	84
COc1cccc(C2C(=O)N(C3CCCCC3)CC(=O)N2Cc2ccc(F)cc2)c1 (stereo not given)	?	-1%	?	16%	2%	-12
O=C(NCCCN1CCC(Cc2ccccc2)CC1)C1CC(=O)N(C2CCCCCC2)C1 (stereo not given)	26µM*	-13%	?	4%	8%	0
CC(C)NC(=O)N1Cc2cc(C(=O)NC3CCC3)nc(-c3cccc(-c4cncnc4)c3)c2[C@H]1CCO	-29%	.	-24%	.	.	0
COc1ccc(NC(=O)CN(C)C(=O)CNC(=O)c2cccs2)cc1	4%	-6%	17%	.	.	0
COCCCNC(=S)N/N=C/c1cccc(OC)c1O	0.65µM*	?	0.82µM*	0.63µM*	1.6µM*	-3
O=C(Nn1cnnc1)c1csc2ccccc12	-8%	14%	-1%	-14%	-24%	12
